In PubChem BioAssay (Tox21) one finds Potency data, which are given here for 14 compounds.

Results filed as inconclusive are left out. The source made the active and inactive calls. Unless noted, calls follow the shape of the dose curve; as a rule, active = well fitted curve in the direction sought with a large enough effect in the repeat runs; inconclusive = weak or mixed curves; inactive = no such curve, though single readings can be large; an effect the other way counts as inactive or inconclusive.

A short description of assay [1]: qHTS RealTime-Glo MT Cell Viability Assay in HEK293 cells - 0 hour (AID 1224880). Also: top concentration of the series differs between compounds; nearly all actives have a fitted effect of over 45% in size. A digest of the protocol: (§1)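 Luminescence readout at each listed time point; HEK293, 600 cells/well, RealTime-Glo MT reagent added with cells; compounds pinned (23 nL in DMSO) after 5 h at 37 C; continuous culture at 37 C.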
Background: In qHTS, concentration-response curves come from the screen itself.

Assay [2] can be described thus: A CellTox Green Cytotoxicity Assay to monitor cytotoxicity in HEK293 cells - 32 hour (AID 1224881). Also: nearly all actives have a fitted effect of over 40% in size. Also: potency is read from the fitted curve at half-maximal effect. A digest of the protocol: (§2)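 Read-out: fluorescence of a cell-impermeant cyanine dye staining DNA of dead cells, proportional to cytotoxicity. HEK293, 600 cells/well with reagent, compound (23 nL DMSO) added after 5 h; reads at 0, 8, 16, 24, 32, 40 h.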
Assay [3] in a line: A CellTox Green Cytotoxicity Assay to monitor cytotoxicity in HepG2 cells - 0 hour (AID 1224882). Also: nearly all actives have a fitted effect of over 35% in size. A digest of the protocol: (§3)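 HepG2, 600 cells/well premixed w/ CellTox Green; 5 h settle, 37 C/5% CO2; pintool cpd add (DMSO); 37 C, 40 h; fluorescence read at 0, 8, 16, 24, 32, 40 h.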
Assay [4] in a line: A CellTox Green Cytotoxicity Assay to monitor cytotoxicity in HepG2 cells - 32 hour (AID 1224883). Also: nearly all actives have a fitted effect of over 50% in size. Also: potency is read from the fitted curve at half-maximal effect. Put shortly:
as §3

The nature of assay [5]: A CellTox Green Cytotoxicity Assay to monitor cytotoxicity in HEK293 cells - 8 hour (AID 1224884). Also: nearly all actives have a fitted effect of over 35% in size. Put shortly:
as §2

Assay [6] is described as follows: qHTS RealTime-Glo MT Cell Viability Assay in HepG2 cells - 16 hour (AID 1224885). Also: nearly all actives have a fitted effect of over 50% in size. A digest of the protocol: (§4)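 Tox21 10K library screened in qHTS format on HepG2 cells carrying RealTime-Glo reagents. Compounds were added after a 5 h preincubation, and the luminescent signal from continuous culture was measured repeatedly during 40 h treatment.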
Assay [7] can be described thus: qHTS RealTime-Glo MT Cell Viability Assay in HEK293 cells - 24 hour (AID 1224886). Also: nearly all actives have a fitted effect of over 50% in size. Also: potency is read from the fitted curve at half-maximal effect. Put shortly: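 Luminescence generated by NanoLuc from substrate produced by living HEK293 cells served as the viability signal. Each value reflects the reading at its stated time point during continuous 40 h compound exposure at 37 C.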
The nature of assay [8]: qHTS RealTime-Glo MT Cell Viability Assay in HEK293 cells - 8 hour (AID 1224887). Also: top concentration of the series differs between compounds; nearly all actives have a fitted effect of over 50% in size. A digest of the protocol:
as §1

Assay [9] in a line: A CellTox Green Cytotoxicity Assay to monitor cytotoxicity in HEK293 cells - 16 hour (AID 1224888). Also: nearly all actives have a fitted effect of over 35% in size. A digest of the protocol:
as §2

A short description of assay [10]: qHTS RealTime-Glo MT Cell Viability Assay in HepG2 cells - 0 hour (AID 1224889). Also: nearly all actives have a fitted effect of over 50% in size. A digest of the protocol:
as §4

Assay [11] in a line: A CellTox Green Cytotoxicity Assay to monitor cytotoxicity in HepG2 cells - 8 hour (AID 1224890). Also: nearly all actives have a fitted effect of over 45% in size. A digest of the protocol: as §3
Assay [12] is described as follows: qHTS assay to identify small molecule antagonists of the estrogen receptor alpha (ER-alpha) signaling pathway using the BG1 cell line in the presence of 0.1 nM 17-beta-estradiol - cell viability counter screen (AID 1259241). Also: nearly all actives have a fitted effect of over 40% in size. Put shortly:
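Cytotoxicity counter-screen: live-cell protease activity measured by fluorescence (30 min reagent step) in the same wells. Cells were VM7Luc4E2 with endogenous ER-alpha and ERE-driven luciferase, treated 22 hr at 37C alongside 0.1 nM 17beta-estradiol final.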

Assay [13] can be described thus: qHTS assay to identify small molecule antagonists of the androgen receptor (AR) signaling pathway using the MDA cell line in the presence of 0.5 nM R1881 - cell viability counter screen (AID 1259242). Also: nearly all actives have a fitted effect of over 45% in size. Put shortly: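 Live-cell protease fluorescence, CellTiter-Fluor, 30 min at 37C. Cells: MDA-kb2, 3,000/well, preincubated 5 hr. Compounds plus 0.5 nM R1881 final, 16 hr, 37C, 0% CO2.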

A short description of assay [14]: qHTS assay to identify small molecule agonists of the sonic hedgehog signaling (Shh) pathway - cell viability counter screen (AID 1259366). Also: nearly all actives have a fitted effect of over 50% in size. Put shortly:
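Cytotoxicity counter screen: CellTiter-Fluor reagent added after 23 h compound exposure, then 1 h at 37C and fluorescence read. Cells were 3T3 Gli1-Luc, seeded 2,000 per well and dosed 4 h post-plating.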

A short description of assay [15]: qHTS assay to identify small molecule antagonists of the sonic hedgehog signaling (Shh) pathway - cell viability counter screen (AID 1259367). Also: nearly all actives have a fitted effect of over 55% in size. A digest of the protocol:
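CellTiter-Fluor signal in conditioned medium-stimulated 3T3 Gli1-Luc cells, 23 hr compound exposure, 37C.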

Assay [16] has as its target Estrogen receptor (Homo sapiens) (UniProt P03372). Kind of assay: qHTS assay to identify small molecule antagonists of the estrogen receptor alpha (ER-alpha) signaling pathway using the BG1 cell line in the presence of 0.1 nM 17-beta-estradiol (AID 1259244). Also: nearly all actives have a fitted effect of over 50% in size. A digest of the protocol:
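Luminescence after ONE-Glo (30 min, room temperature) measured ERE-luciferase activity in VM7Luc4E2 cells treated 22 h with compound and 0.1 nM final 17beta-estradiol as stimulator.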

Assay [17] in a line: qHTS assay to identify small molecule HDAC inhibitors (AID 1259364).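 Also: wild-type HCT-116 cells with endogenous class I/II HDAC activity; top concentration of the series differs between compounds; nearly all actives have a fitted effect of over 45% in size.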 Put shortly: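 HCT-116 (wild type), 1,500 cells/well, overnight; compound 2 hr 37C 5% CO2; HDAC-Glo I/II reagent 30 min RT; luminescence readout.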
Assay [18] is described as follows: qHTS assay to identify small molecule HDAC inhibitors - cell viability counter screen (AID 1259365). Put shortly:
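CellTiter-Glo luminescence (30 min, room temperature) reported viability after a 2 h compound exposure at 37 C. Cells: wild-type HCT-116, 1,500 per well, seeded the night before.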

In assay [19] the target is Androgen receptor (Homo sapiens) (UniProt P10275). Kind of assay: qHTS assay to identify small molecule antagonists of the androgen receptor (AR) signaling pathway using the MDA cell line in the presence of 0.5 nM R1881 (AID 1259243). Also: nearly all actives have a fitted effect of over 50% in size. A digest of the protocol: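 MDA-kb2, MMTV-luc (AR/GR elements); 3,000 cells/well; cpd + 0.5 nM R1881 final; 16 hr 37C, 0% CO2; ONE-Glo 30 min RT; luminescence.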

Assay [20] in a line: qHTS assay to identify small molecule phospholipidosis (PLD) inducers (AID 1259344; active = well fitted curve in the direction sought with a large enough effect; an effect the other way counts as inactive or inconclusive). Put shortly:
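Accumulated phospholipid, stained red by LipidTOX during 24 h compound treatment of HepG2 cells at 37 C, is quantified from images as pit number and intensity, normalised per cell using Hoechst-stained nuclei.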

Sequence of Estrogen receptor (Homo sapiens) (P03372 whole entry, looked up): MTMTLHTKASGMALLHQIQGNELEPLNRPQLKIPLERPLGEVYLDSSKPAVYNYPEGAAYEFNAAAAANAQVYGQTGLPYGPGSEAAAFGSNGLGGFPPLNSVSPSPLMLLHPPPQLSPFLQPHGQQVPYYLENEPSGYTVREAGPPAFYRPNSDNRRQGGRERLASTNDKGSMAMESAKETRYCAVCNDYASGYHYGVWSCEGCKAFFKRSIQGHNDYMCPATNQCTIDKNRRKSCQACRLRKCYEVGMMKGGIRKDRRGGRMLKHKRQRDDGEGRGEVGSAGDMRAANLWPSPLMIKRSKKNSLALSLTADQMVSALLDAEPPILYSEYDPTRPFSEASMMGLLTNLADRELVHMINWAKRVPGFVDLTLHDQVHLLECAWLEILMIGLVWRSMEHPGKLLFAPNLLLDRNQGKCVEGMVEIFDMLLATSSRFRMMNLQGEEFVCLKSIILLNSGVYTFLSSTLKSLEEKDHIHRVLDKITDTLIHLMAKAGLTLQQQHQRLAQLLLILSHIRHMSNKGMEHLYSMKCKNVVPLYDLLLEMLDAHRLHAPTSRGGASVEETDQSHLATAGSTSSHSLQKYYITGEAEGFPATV
Sequence of Androgen receptor (Homo sapiens) (P10275 whole entry, looked up): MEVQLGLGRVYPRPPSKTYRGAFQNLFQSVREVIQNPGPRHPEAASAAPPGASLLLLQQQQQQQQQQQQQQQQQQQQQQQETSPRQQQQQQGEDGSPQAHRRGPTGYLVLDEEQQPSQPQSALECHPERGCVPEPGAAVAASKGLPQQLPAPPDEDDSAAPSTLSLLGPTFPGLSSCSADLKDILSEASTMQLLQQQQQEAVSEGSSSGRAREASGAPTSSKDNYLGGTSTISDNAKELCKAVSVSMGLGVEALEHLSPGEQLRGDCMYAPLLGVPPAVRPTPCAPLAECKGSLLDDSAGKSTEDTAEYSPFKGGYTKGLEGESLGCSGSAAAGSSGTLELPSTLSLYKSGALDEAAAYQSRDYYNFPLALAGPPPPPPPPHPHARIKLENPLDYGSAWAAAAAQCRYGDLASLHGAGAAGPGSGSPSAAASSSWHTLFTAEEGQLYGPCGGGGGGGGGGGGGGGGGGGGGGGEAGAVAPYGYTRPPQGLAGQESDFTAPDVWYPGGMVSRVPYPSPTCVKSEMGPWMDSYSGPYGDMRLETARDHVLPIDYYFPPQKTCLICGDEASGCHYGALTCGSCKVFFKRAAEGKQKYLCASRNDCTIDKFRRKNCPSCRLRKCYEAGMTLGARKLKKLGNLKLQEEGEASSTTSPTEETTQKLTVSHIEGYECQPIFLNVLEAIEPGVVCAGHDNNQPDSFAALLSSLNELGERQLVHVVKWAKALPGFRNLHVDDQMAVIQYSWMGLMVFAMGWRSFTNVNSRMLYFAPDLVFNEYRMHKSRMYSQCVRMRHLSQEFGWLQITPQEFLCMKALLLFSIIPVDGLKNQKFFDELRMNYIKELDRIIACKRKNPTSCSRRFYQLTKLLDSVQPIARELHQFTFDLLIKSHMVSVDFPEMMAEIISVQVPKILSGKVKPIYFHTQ

Turning to `CCN(CC)c1cccc(O)c1`, the Potency result in assay [1], in assay [2], in [3], in assay [4], in [5] and in assay [6] was “inactive” each time. In addition, the Potency entry in [7], in assay [8], in [9], in assay [10], in assay [11] and in [12] was “inactive” in each case. The Potency result in assay [13], in assay [14] and in assay [15] was “inactive” each time.
As for `NC(=O)c1ccccc1[N+](=O)[O-]`, the Potency result in [1], in assay [3], in assay [4], in assay [5], in assay [6] and in assay [7] was “inactive” throughout. For the same compound, the Potency result in [8], in assay [10], in [11], in [12], in assay [13] and in assay [16] was “inactive” throughout. The Potency result in [17], in assay [18], in assay [14] and in [15] was “inactive” each time. The Potency in assay [2] is 1.78 µM (active).
Turning to `CCCCCCCCCCCSCC(=O)O`, the Potency result in assay [1], in assay [2], in assay [3], in [4], in assay [5] and in assay [7] was “inactive” throughout. In addition, the Potency result in assay [8], in [9], in [10], in assay [11], in assay [12] and in [13] was “inactive” in each case. Moreover, the Potency entry in assay [17], in assay [18], in assay [14] and in assay [15] was “inactive” each time.
Take `CC1CCCO1` (centres undefined): the Potency result in [1], in assay [2], in assay [3], in [4], in assay [5] and in assay [7] was “inactive” in each case. The Potency entry in [8], in assay [9], in [10], in assay [11], in [12] and in [13] was “inactive” throughout. For the same compound, the Potency entry in [17], in assay [18], in [14] and in assay [15] was “inactive” in each case.
On to `CCCCCCC(O)CCCCCCCCCCC(=O)OC` (centres undefined), for which the Potency entry in assay [1], in assay [2], in assay [3], in assay [4], in [5] and in assay [6] was “inactive” in each case. Moreover, the Potency result in [7], in [8], in [9], in [10], in [11] and in assay [12] was “inactive” each time. For the same compound, the Potency result in assay [13], in assay [18], in assay [14] and in assay [15] was “inactive” each time.
Regarding `O=C1CC[C@@H](C(=O)O)N1`, the Potency entry in assay [1], in [2], in assay [3], in [4], in assay [5] and in assay [7] was “inactive” each time. Moreover, the Potency result in assay [8], in assay [9], in assay [10], in assay [11], in assay [12] and in assay [13] was “inactive” throughout. The Potency entry in [19], in assay [20], in [17], in assay [18], in assay [14] and in assay [15] was “inactive” throughout.
Turning to `C=CC(=O)NC(C)C`, the Potency entry in assay [1], in [2], in [3], in assay [4], in [5] and in assay [7] was “inactive” in each case. In addition, the Potency result in assay [8], in assay [9], in assay [10], in assay [11], in assay [12] and in assay [13] was “inactive” each time. For the same compound, the Potency result in assay [16], in assay [17], in assay [18] and in assay [14] was “inactive” in each case.
As for `CCCC(=O)OC(=O)CCC`, the Potency entry in [1], in [2], in [3], in assay [4], in [5] and in assay [6] was “inactive” throughout. The Potency entry in assay [7], in assay [8], in [9], in assay [10], in assay [11] and in [12] was “inactive” throughout. Further, the Potency entry in [13], in assay [14] and in assay [15] was “inactive” in each case.
On to `O=C(O)/C=C/c1ccc(O)c(O)c1`, for which the Potency result in [1], in [2], in assay [3], in [4], in assay [5] and in assay [7] was “inactive” in each case. Moreover, the Potency entry in assay [8], in [9], in [10], in [11], in assay [12] and in assay [13] was “inactive” in each case. Also, the Potency entry in [19], in assay [17], in [18] and in assay [14] was “inactive” in each case.
Regarding `CCCCCCCC(=O)OCCCCCC`, the Potency entry in [1], in assay [2], in [3], in assay [4], in assay [5] and in assay [6] was “inactive” in each case. Further, the Potency entry in [9], in assay [10], in assay [11], in assay [12], in assay [13] and in [19] was “inactive” throughout. For the same compound, the Potency result in assay [17], in [18], in assay [14] and in assay [15] was “inactive” in each case. For the same compound, the Potency in [7] is 3.89 µM (active).
With `Cc1c[nH]c2ccccc12`, the Potency result in [1], in [2], in [3], in [4], in [5] and in [7] was “inactive” each time. The Potency entry in assay [8], in assay [9], in [10], in assay [11], in assay [12] and in assay [13] was “inactive” in each case. The Potency result in [17], in [18] and in assay [14] was “inactive” in each case.
Regarding `CNCc1ccc(NC(=O)c2c[nH]c3c2C(=O)CCC3)cc1`, the Potency result in assay [1], in assay [2], in [3], in assay [4], in assay [5] and in assay [6] was “inactive” each time. For the same compound, the Potency result in assay [9], in assay [10], in assay [11], in assay [12], in assay [13] and in assay [17] was “inactive” throughout. Besides, the Potency result in [18], in assay [14] and in [15] was “inactive” in each case.
For the compound `SCCc1cnccn1`, the Potency entry in assay [1], in assay [2], in assay [3], in [4], in [5] and in assay [7] was “inactive” in each case. Besides, the Potency entry in assay [8], in assay [9], in [10], in assay [11], in assay [12] and in assay [13] was “inactive” throughout. Also, the Potency entry in [16], in assay [18], in [14] and in assay [15] was “inactive” each time.
On to `O=C(O)CCCc1c[nH]c2ccccc12`, for which the Potency entry in [1], in [2], in [3], in assay [5], in [6] and in assay [7] was “inactive” throughout. Besides, the Potency entry in [8], in assay [9], in assay [10], in assay [11], in [12] and in [13] was “inactive” in each case. The Potency entry in assay [18], in assay [14] and in assay [15] was “inactive” in each case. For the same compound, the Potency in assay [4] was 15.5 µM (active).
